Screening data from PubChem BioAssay.
This is a sample that favours compounds with a hit; in the whole collection about 6% have one here.
D3 ag: D3 dopamine receptor (human) agonism; P35462; D3R DiscoveRx beta-arrestin cells, luminescence, 90 min; max activation, %; AID 652048; 0.58% of 410,000 active; in the data active means max activation above about 30%
Target sequence (P35462 whole entry, looked up): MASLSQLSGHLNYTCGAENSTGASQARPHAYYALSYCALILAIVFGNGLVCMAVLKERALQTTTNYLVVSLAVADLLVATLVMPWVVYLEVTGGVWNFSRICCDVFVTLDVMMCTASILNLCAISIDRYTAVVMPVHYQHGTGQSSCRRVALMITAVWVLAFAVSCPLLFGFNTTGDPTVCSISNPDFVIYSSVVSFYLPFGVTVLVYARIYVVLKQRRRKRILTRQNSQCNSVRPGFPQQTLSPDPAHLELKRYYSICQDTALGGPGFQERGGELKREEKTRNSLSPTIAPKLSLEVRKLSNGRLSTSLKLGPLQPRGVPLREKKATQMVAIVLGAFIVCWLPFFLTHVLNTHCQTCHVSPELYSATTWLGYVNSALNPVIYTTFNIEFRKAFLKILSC
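Cells at 1500/well, incubated overnight, then treated with pinned compounds (dopamine as control) for 90 min at 37 degrees C. DiscoveRx reagent added for 30 - 60 minutes at room temperature; luminescence read.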
DRD3 antagonist: D3 dopamine receptor (human) antagonism; 2.5% of 360,000 active; D3R cells, DiscoveRx beta-arrestin luminescence, antagonist mode; active compounds read low; max response, negative = inhibition, %; in the data active means max response below about -50%; inconclusive means no clear call, values can overlap the other calls
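Cells plated overnight at 1500 cells/well, then exposed to library compounds with dopamine controls for 90 minutes at 37 degrees C. DiscoveRx reagent added for 30–60 minutes at room temperature; luminescence read, quantitative HTS format.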
D1 antag: blocks dopamine activation of the human D1 receptor; AID 504652; activity change, negative = inhibition, % at 10 µM; P21728; 3.2% of 360,000 active; HEK293 TREx D1 cells, calcium flux, dopamine EC80; active compounds read low; in the data active means activity change below about -30%
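Cells carrying a force-coupled, tetracycline-inducible human D1 receptor report calcium flux. Each well gets a 10 s baseline, compound with 180 s monitoring, then an EC80 dopamine stimulus with a second 180 s kinetic read.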
D1 agonist: human D1 receptor agonism; HEK293 T-REx D1 cells, calcium flux, agonist mode; 1% of 360,000 active; AID 504660; activation, % at 2 µM; P21728; in the data active means activation above about 30%
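Tetracycline-induced HEK293 TREx D1 cells, force-coupled to calcium signalling, were dye-loaded with a no-wash calcium kit. Compound was pin-added after a 10 s baseline. Fluorescence was read kinetically at 1 cycle/s for 180 s, with calcium rises flagged as agonism.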
D1 PAM: human D1 dopamine receptor positive modulation | potentiation, % at 10 µM | AID 504651 | P21728 | HEK293 TREx D1 cells, calcium flux, dopamine EC20 potentiation | 0.036% of 360,000 active; in the data active means potentiation above about 30%
A number is an active result; i = inactive; ? = inconclusive; nt = no result given.

SMILES	D3 ag	DRD3 antagonist	D1 antag	D1 agonist	D1 PAM
Cc1noc(C)c1COc1ccc(C(=O)NNC(=O)c2ccccc2)cc1	i	i	i	i	i
Cc1ccc(OCc2cc(C(=O)NC(C)Cc3cnccn3)no2)cc1C (centres undefined)	i	i	-40	i	i
O=C(NC(c1ccc(F)cc1)c1ccc2ccccc2n1)C1CCN(CCOc2ccc(Cl)cc2Cl)CC1 (centres undefined)	i	i	nt	nt	nt
CCN(CC)CC(O)Cn1c(C)c(-c2ccccc2)c2cc([N+](=O)[O-])ccc21 (centres undefined)	i	?	i	34.4	i
O=C(Nc1ccccc1)Nc1ccc(Cl)c([N+](=O)[O-])c1	i	i	-46.2	31.9	i
COc1ccc(C(=O)Nc2nc(-c3ccc([N+](=O)[O-])cc3)c(-c3ccc(OC)cc3)s2)cc1	i	-52	i	i	i
CCOC(CN1CCN(CC(C)C(=O)c2ccccc2)CC1)c1ccccc1 (centres undefined)	i	nt	nt	nt	nt
N#CN1CCC(NS(=O)(=O)c2cccc(C(F)(F)F)c2)CC1	nt	nt	i	i	i
O=C(CC1CCCC1)N1CCN(S(=O)(=O)c2ccc(F)cc2)CC1	i	i	i	i	nt
Fc1ccc(N2CCN(Cc3ccccn3)CC2)cc1	i	i	i	i	i
CC(C)(C)OC(=O)CN1C(=O)S/C(=C\c2ccc(-c3cccc(C(=O)O)c3)o2)C1=O	nt	nt	i	i	i
COC(=O)c1ccc(NC(=O)COc2ccc([N+](=O)[O-])cc2)cc1	i	i	-35.1	i	i
Cc1ccc(S(=O)(=O)NCCC(=O)OCC(=O)Nc2cccc(Cl)c2)cc1	i	i	-42	i	i
CN(C)S(=O)(=O)c1cc(NC(=O)Cn2ccsc2=N)ccc1Cl	i	i	-30	i	i
COc1nc(N/N=C/c2ccc(-c3ccccc3[N+](=O)[O-])o2)nc(N2CCOCC2)n1	i	i	i	i	i
COC(=O)c1cc2c(cc1NC(=O)c1cnn(-c3ccc(C)cc3)c1-n1cccc1)OCO2	i	nt	i	i	i
Cc1ccc(Nc2ccc(N3CCN(C(=O)c4cccc([N+](=O)[O-])c4)CC3)nn2)cc1	i	nt	nt	i	i
COc1ccc(Cn2c(=O)n(-c3ccc(C)cc3)c(=O)c3c2c2cc(C)ccc2n3C)cc1	37	nt	i	i	i
CC(=O)c1ccc(Nc2c3c(nc4ccccc24)CCCC3)cc1	i	i	-41.6	i	i
COCCN1C(=O)/C(=C/c2ccc(OCc3ccc(C(=O)O)cc3)c(OC)c2)SC1=Nc1ccccc1	i	i	-37	i	i
COCCCNc1nc2c(S(=O)(=O)c3ccccc3)nnn2c2ccc(Cl)cc12	i	nt	i	i	i
COc1ccccc1NC(=O)CSc1nnc(NC(=O)Nc2ccc(C)cc2)s1	i	nt	nt	i	i
CNS(=O)(=O)c1ccc(CCC(=O)N2CCN(c3ccccc3OC)CC2)cc1	37	i	i	i	i
C/C(=N\NC(=O)C1CC1(c1ccccc1)c1ccccc1)c1cccc([N+](=O)[O-])c1 (centres undefined)	i	i	-77	i	i
CCOc1ccc(-c2nc(CN3CCCC(C(=O)N4CCOCC4)C3)c(C)o2)cc1 (centres undefined)	i	i	i	i	i
SMILES	D3 ag	DRD3 antagonist	D1 antag	D1 agonist	D1 PAM
Cc1cccc(-c2nnn3c2nc(NCc2ccccc2)c2ccccc23)c1	i	nt	i	i	i
Cc1ccccc1CN(C)CC(=O)Nc1cccc(S(=O)(=O)N(C)c2ccccc2)c1	i	?	-41.3	i	i
CN1CCN(C(c2ccccc2Cl)c2sc3nc(-c4ccco4)nn3c2O)CC1 (centres undefined)	i	nt	nt	i	i
Cc1ccccc1NC(=O)c1c(C)oc2ccc(O)c(CN3CCN(C)CC3)c12	i	nt	i	i	i
CCNC(=S)NS(=O)(=O)c1ccc(Cl)cc1	i	i	i	i	i
Cc1cc2oc(=O)cc(-c3cc4ccccc4o3)c2cc1O	i	i	i	i	i
CCOC(=O)N1CCN(c2c(NC3CCN(Cc4ccccc4)CC3)c(=O)c2=O)CC1	i	-51	i	i	nt
Cc1ccc(CSc2nc(=O)c3c(n2C)NC(=O)CC3c2ccc(OC(C)C)cc2)cc1 (centres undefined)	i	nt	i	46	i
O=C(NCc1ccccc1)c1ccc2c(c1)sc1nc(-c3ccc(F)cc3)cn12	i	nt	i	i	i
O=C1NN(c2ccc(F)cc2)C(=O)/C1=C/c1cccs1	i	-63	i	i	i
CCCOc1ccc(C(=O)OCC(=O)c2c(N)n(C)c(=O)n(C)c2=O)cc1OCC	i	i	i	i	i
CCOC(=O)Cn1c(=O)n(CC2CCCO2)c2nc(-c3ccc(C(C)C)cc3)nc(C(N)=O)c21 (centres undefined)	i	nt	i	i	i
CN(C)S(=O)(=O)c1ccc(-c2csc(N/N=C/c3ccco3)n2)cc1	i	i	i	i	i
Cc1ccc(CNS(=O)(=O)c2cc(C(=O)Nc3cccc(C(F)(F)F)c3)ccc2F)cc1	i	nt	i	i	i
CCOc1ccc(NC(=O)C(C)Oc2ccc(C#N)cc2)cc1S(=O)(=O)N1CCCC1 (centres undefined)	i	?	i	38	i
CNC[C@@H]1CC[C@@H](N)[C@@H](O[C@H]2[C@H](O)[C@@H](O[C@H]3OC[C@](C)(O)[C@H](NC)[C@H]3O)[C@H](N)C[C@@H]2N)O1	i	nt	nt	nt	nt
Cc1ccc(S(=O)(=O)CCC(=O)NCCN2C(=O)S/C(=C/c3ccc(F)cc3)C2=O)cc1	i	i	i	i	i
COc1ccc(-n2nnnc2C2CCN(S(=O)(=O)c3ccc(NC(C)=O)cc3)CC2)cc1	i	nt	i	i	i
Cn1c(CCN2CCCC2)nc2cc(NS(=O)(=O)c3ccc(Cl)cc3)ccc21	i	?	i	i	i
CCOC(=O)c1ccc(OCC2c3cc(OC)c(OC)cc3CCN2C(=O)c2ccc(S(=O)(=O)N3CCCC3)cc2)cc1 (centres undefined)	i	nt	i	i	i
C/C=C(/C)C(=O)OC(C)(C)[C@@H]1Cc2c(ccc3ccc(=O)oc23)O1	i	-154	i	i	i
CNC(=S)NNC(=O)COc1cccc(C)c1C	i	-62	i	i	i
CCN(CCCNC(=O)CN1C(=O)COc2ccc(S(=O)(=O)N3CCC(C)CC3)cc21)Cc1ccccc1	i	-73.7	i	i	i
C=CS(=O)(=O)c1c2cc(OC)ccc2nc2ccc(OC)cc12	i	-83	nt	nt	nt
CCOc1ccc(/C=N/NC(=O)C(O)c2ccccc2)c(O)c1 (centres undefined)	i	i	-32.7	i	i
SMILES	D3 ag	DRD3 antagonist	D1 antag	D1 agonist	D1 PAM
O=C(NCc1ccncc1)c1c(F)c(F)c(F)c(F)c1F	i	i	i	i	i
O=C(CCN1CCc2ccccc2C1)Nc1ccc2c(c1)OCO2	i	-67	i	i	i
O=C(O)CCN(CCC(=O)O)c1ccccc1	i	i	-93	i	i
COc1ccc(CCNC(=O)c2cc3sccc3n2Cc2ccc(Cl)cc2)cc1OC	i	nt	i	i	i
C/C=C/c1ccc(OC)c(OC(C)=O)c1	i	i	-76.3	i	i
FC(F)Sc1ccc(NC(=S)NCc2ccccc2)cc1	i	i	-32	i	i
O=C(Nc1cnc2ccccn2c1=O)c1ccc(F)cc1	i	i	i	i	i
